Each structure is given as a SMILES string. The whole screen tested about 320,000 compounds, of which about 190 (0.059%) were called active. The sample as a whole holds a higher share of actives than the screen did. Unmarked numbers belong to inactive results. Cut-off read from the data, not from the text of the source: active = inhibition above about 10% (passing the limit was not always enough); inconclusive = no clear call, values can overlap the other calls.

Sequence of UDP-galactopyranose mutase (Mycobacterium tuberculosis (strain ATCC 25618 / H37Rv)) (P9WIQ1 whole entry, looked up): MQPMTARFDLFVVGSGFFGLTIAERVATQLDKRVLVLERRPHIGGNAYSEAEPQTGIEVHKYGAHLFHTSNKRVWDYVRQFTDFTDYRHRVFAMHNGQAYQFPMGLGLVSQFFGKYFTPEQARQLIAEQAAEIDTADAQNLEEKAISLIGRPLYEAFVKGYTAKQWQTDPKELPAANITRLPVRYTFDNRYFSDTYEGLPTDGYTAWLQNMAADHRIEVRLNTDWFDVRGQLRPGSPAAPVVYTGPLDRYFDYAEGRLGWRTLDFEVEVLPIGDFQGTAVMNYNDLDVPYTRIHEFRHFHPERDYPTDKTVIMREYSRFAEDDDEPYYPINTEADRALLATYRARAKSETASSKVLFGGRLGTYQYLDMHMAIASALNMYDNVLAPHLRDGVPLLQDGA

The assay addresses UDP-galactopyranose mutase (Mycobacterium tuberculosis (strain ATCC 25618 / H37Rv)) (UniProt P9WIQ1). Nature of the assay: M. tuberculosis UGM enzyme inhibitors, primary screen, biochemical, fluorescence polarization, single point (AID 504406). Particulars: purified UGM, fluorescence polarization probe displacement; at 10 µM; hits give high values.
Broadly, the inhibition is the relative decrease from the control value, in per cent. `Clc1ccc(-c2cc(C3CCNCC3)[nH]n2)c(Cl)c1`: the inhibition is 1.34%. The value for `COc1ccc(CNS(=O)(=O)c2ccc(NC(=O)N3CCCCC3)cc2)cc1` was 0.444%; that for `CC(Sc1nc2cc(Cl)ccc2s1)C(=O)Nc1ccc2c(c1)OCO2` (centres undefined) was 1.22%. Regarding `NC1=NC(=O)C(Cc2cccc(Cl)c2)S1` (centres undefined), the inhibition is -2.61%. On to `Cc1cccc(N(CC(=O)Nc2ccc(-c3nc4ccc(C)cc4s3)cc2)S(C)(=O)=O)c1`, for which the inhibition is -2.81%. For `COc1cccc(NC(=O)Cn2c3ccccc3c3nc4n(c(=O)c32)CCS4)c1`, the inhibition is 0.23%. For the compound `CCOC(=O)C1(CCOc2ccccc2)CCN(Cc2ccc(C#CCCO)cc2)CC1`, the inhibition is -2.01%. For `COCCn1c(SCc2nc3cc(OC)c(OC)cc3c(=O)[nH]2)nnc1-c1ccncc1`, the inhibition is 0.376%. For the compound `COC(=O)c1ccc(NC(=O)CSc2nncn2-c2cccnc2)cc1`, the inhibition is -3.9%. Regarding `C/C=C/c1ccc(OCC(O)CN2CCCCCCC2)c(OC)c1` (centres undefined), the inhibition was -2.18%. With `COc1ccc(OC)c(CCNC(=O)CCn2ccc3cc(S(=O)(=O)N4CCCC4)ccc32)c1` the figure was -0.0435%; with `CN1C(=O)CC(N2CCN(c3ccccn3)CC2)C1=O` (centres undefined), -2.59%; with `Cc1nn(C)cc1N1C(=O)c2cccc3c(N)ccc(c23)C1=O`, 31.9% (active). Regarding `COc1ccccc1CNC(=O)c1ccc(N(C)S(=O)(=O)c2ccc(C)cc2)cc1`, the inhibition is -1.48%. In the case of `Cc1ccc(NC(=O)Cc2nnc(SCC(=O)Nc3nncs3)n2C)cc1`, the inhibition is 1.58%. Regarding `COCCCNC(=O)CC1C[C@H](C(=O)N2CCCCC2)[C@@]2(CCc3ccccc3)c3[nH]c4ccccc4c3CCN2C1=O` (some centres undefined), the inhibition is -1.3%. As to `O=C(c1ccc(Cl)c(S(=O)(=O)N2CCCCCC2)c1)N1CCN(c2ccc(O)cc2)CC1`, the inhibition was 0.826%. As for `O=C(c1ccco1)N1CCN(C(=O)C2CCCN(S(=O)(=O)c3cccc4nsnc34)C2)CC1` (centres undefined), the inhibition is 1.18%.

`Cc1cc(C(C)(C)C)cc(S(=O)(=O)Nc2ccc(C(=O)O)cc2)c1C`: the inhibition is 20% (active). The value for `CC(C)C[C@@H](COc1ccccc1)N1CCN(CC(C)C)CCC1=O` was 1.36%; that for `COc1ccc2[nH]c(C)c(CCN(Cc3cccs3)C(=S)Nc3ccccc3OC)c2c1` was 12.8% (active); that for `COc1ccc(N2CCN(S(=O)(=O)CCNC(=O)C34CC5CC(CC(C5)C3)C4)CC2)cc1` was -0.995%. With `Cc1ccc(S(=O)(=O)NC2CCCCCC2)cc1C(N)=O` the figure was 1.67%; with `Cc1ccc(CCn2c3c(c4ccccc42)CN(C)CC3)cn1`, 0.129%; with `COC(=O)C1=C(C(=O)OC)[C@@H]2N(C)c3ccccc3[C@@]23C[C@@H](C(=O)OC)N(C(C)=O)C3=N1`, -0.842%. For the compound `O=C1CCC(Cc2ccccc2)N1` (centres undefined), the inhibition is 1.36%. As to `CC(C)(C)CN1CCNC(=O)C1CC(=O)NC1Cc2ccccc2C1` (centres undefined), the inhibition was -0.537%. `Nc1ccc2nc3c(=O)[nH]c(=S)[nH]c3nc2c1`: the inhibition is 15.2% (active). In the case of `Cc1ccc2c(c1)C1CN(C)CCC1N2S(=O)(=O)c1ccc(Oc2ccc([N+](=O)[O-])cc2)cc1` (centres undefined), the inhibition is 3.72%. For the compound `Cc1ccc(NC(=O)c2ccn(C(=O)Nc3ccccc3)n2)c(C)c1`, the inhibition was 0.808%. Take `O=C(CSc1nnnn1-c1ccc(O)cc1)N1N=C(c2ccc3ccccc3c2)CC1c1ccccc1` (centres undefined): the inhibition is -0.544%. The value for `CC(C)CCNc1nc(N2CCCC2)c2c(c1C#N)CCN(C)C2` was 3.98%; that for `N#Cc1c(N)nc2c3c(sc(=N)c2c1N)NC(=O)CC3c1ccccc1Cl` (centres undefined) was 2.45%; that for `COc1ccc(C(O)(C2CCCCC2)C(CN2CCCC2)c2ccccc2)cc1` (centres undefined) was 1.17%.

Consider `Cn1c(CC2Sc3ccccc3NC2=O)nnc1SCC(=O)c1ccc(Cl)cc1` (centres undefined), for which the inhibition is 1.26%. Turning to `CCOC(=O)C1(Cc2cccc(OC)c2)CCCN(C(=O)CCSC)C1` (centres undefined), the inhibition was 1.34%. Turning to `O=C(Nc1ccc([N+](=O)[O-])cc1)OCCc1ccccn1`, the inhibition is -0.463%.

Consider `CCc1ccc2c(c1)C1(NN=C(c3ccccc3)S1)C(=O)N2` (centres undefined), for which the inhibition is 1.69%. As to `COc1ccccc1CCC(=O)OCC(=O)N1CCN(S(=O)(=O)c2ccc(C)cc2C)CC1`, the inhibition was 2.52%. As for `Oc1ccc(-c2onc3ccc(Cl)cc23)cc1`, the inhibition is -1.19%.

For the compound `CCN(CC(=O)Nc1cccc(S(N)(=O)=O)c1)Cc1nc2ccccc2c(=O)[nH]1`, the inhibition was 0.435%. Regarding `CCCCn1c(-c2cccc(C)c2)nc2cc3[nH]c(=O)c(C(C)C)nc3cc21`, the inhibition was -1.53%. With `CCN(Cc1ccncc1)C(=O)CCc1ccccc1` the figure was -1.33%; with `COc1cccc(/C=N/NC(=O)C(=O)N2CCCC2)c1`, -1.54%. For `CC(C)(C)c1cc[n+](-c2[nH]c(=O)sc2/C=N/N=C(\[O-])c2ccccc2)cc1`, the inhibition is 0.838%.

With `Cc1ccc(S(=O)(=O)N2CCC(C)CC2)cc1C(=O)NCc1ccccn1`, the inhibition is -2.55%. With `CCOC(CNC(=O)C1CCN(S(=O)(=O)c2ccc3nc4c(c(C(=O)O)c3c2)CC(C)CC4)CC1)OCC` (centres undefined) the figure was -0.608%; with `CN(C)S(=O)(=O)c1ccc2oc(SCC(=O)Nc3ccccc3F)nc2c1`, -1.09%; with `COc1cc(/C=C/C(=O)OCC(=O)NC2CC2)cc(OC)c1OC`, 0.117%.

On to `COc1ccc(N(C(=O)c2ccc(C)cc2)S(=O)(=O)c2cccs2)cc1`, for which the inhibition is 0.9%.

Turning to `CN1C(=O)c2cccc3c(N)ccc(c23)C1=O`, the inhibition was 24.4% (active). Regarding `CCOc1ccc(NC(=S)N2CCC(N(C)CC3CCCO3)CC2)cc1` (centres undefined), the inhibition was 1.59%. For `CCN1C(=NCc2ccc(OC)cc2)N[C@@H](CCc2ccccc2)[C@H](C(=O)NCc2ccc(OC)cc2)[C@H]1C`, the inhibition is 0.311%. With `CC1CC(=O)N(CC(=O)Nc2cccc(Cl)c2)c2ccccc2S1(=O)=O` (centres undefined) the figure was -0.479%; with `O=C(CC1CCCCC1)Nc1c2c(nn1-c1ccc(F)cc1)CS(=O)(=O)C2`, -1.58%. With `COc1ccc(-c2nnc(SC(=O)N3c4ccccc4Sc4ccccc43)o2)cc1` the figure was -0.412%; with `COc1cccc(CNS(=O)(=O)c2ccc3c(c2)N(C(C)=O)CCS3)c1`, 0.635%.

For the compound `O=C1NC(=O)C(c2ccc(Cl)cc2)N1` (centres undefined), the inhibition is 0.455%. As to `COc1ccc(/C=C/C(=O)OCC(=O)NC2CCCCCC2)cc1OC`, the inhibition is 29.9% (active).

Regarding `CC1CC(NC(=O)/C(C#N)=C/c2ccc[nH]2)CC(C)(C)C1` (centres undefined), the inhibition is -0.655%.

`CC(=O)N1CC2(C)CN(C(C)=O)CC(C)(C1)C2=O`: the inhibition is -1.57%.

Consider `Cc1cc(C)n(CCC(=O)N2CCN(S(=O)(=O)c3ccc(C)c(C)c3)CC2)n1`, for which the inhibition is -2.44%.

On to `CC(OC(=O)c1ccc2noc(-c3ccccc3)c2c1)C(N)=O` (centres undefined), for which the inhibition was 1.01%.

For the compound `CCOc1c(Nc2cccc(Cl)c2)c(=O)c1=O`, the inhibition is 1.65%. With `Cc1cc(C)n(CCNC(=O)CC2C(=O)NCCN2Cc2ccc(C)o2)n1` (centres undefined) the figure was -1.39%. Consider `Nc1nc(NC(=O)/C=C/c2ccc(F)cc2)nn1-c1ccccc1`, for which the inhibition was -1.05%. Consider `CCOc1ccccc1-n1c(SCC(=O)N2CCCC2)nnc1-c1ccoc1C`, for which the inhibition was 0.65%. For `FC(F)(F)c1cc(-c2ccco2)nc(NCc2ccc(Cl)cc2)n1`, the inhibition was -0.748%.

Turning to `N#CC1=C(N)C(C#N)(C#N)[C@H](c2ccsc2)[C@H]2COCC=C12`, the inhibition is 0.548%. As for `CCCCN(C(=O)CCNC(=O)NC12CC3CC(CC(C3)C1)C2)c1c(N)n(CCCC)c(=O)[nH]c1=O`, the inhibition is 3.96%. In the case of `CCCn1c2ccccc2c2cnn(CC(=O)NCCCN3CCCCC3CC)c(=O)c21` (centres undefined), the inhibition is -1.26%.

Take `COc1cc(NC(=O)C2=C(C)OCCS2)c(Cl)cc1C(=O)NCCN1CCN(C)CC1`: the inhibition is -0.476%. The value for `Cn1c(=O)c2c(nc(OCc3cccnc3)n2Cc2ccccc2)n(C)c1=O` was 7.96%. On to `COc1ccc(C(C)NC(=O)C23CC4CC(CC(C4)C2)C3)cc1` (centres undefined), for which the inhibition is 0.347%. With `O=C(Cc1ccccc1F)NC1CCSc2ccccc21` (centres undefined) the figure was 1.04%; with `NC(=O)C1CC=CCC1C(=O)OCC(Cl)=C(Cl)Cl` (centres undefined), -1.58%.

Turning to `O=C(NCCN1CCOCC1)c1cc(Sc2cccc(Cl)c2)nc2ccccc12`, the inhibition is -0.717%. Consider `O=c1c2ccccc2cnn1Cc1n[nH]c(=S)n1-c1ccccc1F`, for which the inhibition was -0.397%. Consider `COc1cccc(NC(=O)CN(C)CC(=O)c2c(N)n(Cc3ccccc3)c(=O)n(C)c2=O)c1`, for which the inhibition is 3.19%. Consider `Cc1ccc(N)cc1-n1c(C)ccc1C`, for which the inhibition was -4.8%. With `Cc1cccc(N(C)C(=O)CN2C(=O)COc3ccc(S(=O)(=O)N4CCCCCC4)cc32)c1`, the inhibition was -1.26%.

Turning to `CCOc1cc(C(=O)Nc2ccc(S(=O)(=O)Nc3cnc4ccccc4n3)cc2)cc(OCC)c1OCC`, the inhibition is -1.61%. `CCc1ccc(Nc2n[n+](-c3ccccc3)c(-c3cccc(Cl)c3Cl)s2)cc1`: the inhibition was 1.25%. Take `COc1cc(CC(=O)N2CCC(n3nccc3NC(=O)C3CC3)CC2)cc(OC)c1OC`: the inhibition is 0.38%. On to `CC(NC(=O)c1ccc(S(=O)(=O)Nc2ccccc2)cc1)c1ccc(S(N)(=O)=O)cc1` (centres undefined), for which the inhibition is -0.443%. Regarding `COc1cc(OC)cc(/C(N)=N/O)c1`, the inhibition is 1.41%. With `COc1ccccc1NC(=O)C(C)OC(=O)c1ccc(-n2cnnn2)cc1` (centres undefined), the inhibition was -1.34%.

As to `COC(=O)C1(C)CC1(c1ccccc1)c1ccccc1` (centres undefined), the inhibition is -0.587%. The value for `CCN(CCCCOC(=O)c1ccc(OC)c(OC)c1)C(C)Cc1ccc(OC)cc1` (centres undefined) was 0.111%.

The values above are taken from PubChem BioAssay AID504406 (Broad Institute, 2011).
